This is part of a sample that, as a whole, favours compounds with a hit. Of some 83,000 tested, about 20% had one in any assay.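 Method: cells in 96-well plates; compound added at one concentration; 48 h incubation; percent growth measured; values under 10 scored active.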 A number with no mark means an inactive call. Active and inactive are the calls of the source.

In PubChem BioAssay (NCI) one finds growth data, which are given here for 36 compounds.

This assay has as its system HL-60(TB) leukemia. Description: NCI-60 one-dose screen, 48 h (100 = growth as untreated, 0 = no growth, -100 = all killed). The following applies: 10 µM unless noted.
Consider `CC(=O)c1c(/C=C/c2ccc(C)cc2)c2ccccc2[nH]c1=O`, for which the growth was 99.3%.
Consider `CCOC(=O)C(=O)CC(=O)c1ccccc1`, for which the growth is 95.5%.
On to `CC(=O)Nc1ccc(C(=O)c2ccc(S(=O)(=O)Nc3ccccc3)cc2)cc1`, for which the growth is 102%.
With `C/C(=N\Nc1cc(C)c2cc(C)ccc2n1)c1ccccn1`, the growth is -54.9% (active).
For `CC[C@]1(O)C[C@H]2CN(CCc3c([nH]c4ccccc34)[C@@](C(=O)OC)(c3cc4c(cc3OC)N(C=O)[C@H]3[C@@](O)(C(=O)OC)[C@H](OC(C)=O)[C@]5(CC)C=CCN6CC[C@]43[C@@H]65)C2)C1`, the growth was -25.1% (active).
Regarding `CC(C)OC(=O)Nc1ccc(-c2nc(-c3cccc(OCCN4CCOCC4)c3)c(-c3ccnc(Br)c3)[nH]2)cc1`, the growth is -47.7% (active).
Take `C#CCOc1ccc2ncnc(N3CCC(NC(=O)CCl)CC3)c2c1`: the growth was 68.8% [8.25 µM].
For `CCOC(=O)c1ccc2c(c1)[n+](=O)c(C(C)=O)c(C(F)(F)F)n2[O-]`, the growth was -65.9% (active).
Regarding `O=C1/C(=C/c2cccc([N+](=O)[O-])c2)COc2ccc(O)cc21`, the growth is 15.3%.
Regarding `CC(C)C(=O)c1ccc(Cl)s1`, the growth was 99.9%.
Consider `CCN1C(=O)N(c2ccccc2)C2NC(=S)N(/N=C/C=C/c3ccccc3)C21` (stereo unspecified), for which the growth was -26.4% (active).
`CCOC(=O)c1cnn(CC(C)O)c1NC(=O)NCc1ccccc1C(F)(F)F` (stereo unspecified): the growth was 58%.
Take `CC(C)N(CCOC(=O)Nc1ccccc1Cl)C(C)C`: the growth was 103%.
Turning to `Cc1ccc2nc3c(nc2c1)-c1cccc2cccc-3c12`, the growth was 93.5%.
Regarding `COc1cccc(NC(=O)Cn2cc3c(=O)oc4ccccc4c3n2)c1`, the growth is 107%.
On to `O=C1/C(=C/N2N=C(c3ccc4ccccc4c3)CC2c2ccccc2O)SC(=S)N1c1cccnc1` (stereo unspecified), for which the growth is -15.3% (active).
Regarding `CN1CC(c2ccc(Br)cc2)C(C(=O)c2ccc(Br)cc2)C12C(=O)Nc1ccccc12` (stereo unspecified), the growth was 98.4%.
The value for `CC(C)[C@@H]1NC(=O)[C@]2(C)CSC(=N2)c2ccnc(c2)CNC(=O)C[C@@H](/C=C/CCS)OC1=O` was 9.07% (active); that for `CCNC(=O)C#Cc1ccc2c(C(=Nc3ccc(CN(C)C)cc3)c3ccccc3)c(O)[nH]c2c1` was -7.13% (active); that for `O=C(O)c1cccc2c1-c1ccc(Cl)cc1C2` was 78.1%.
As for `CN(C)CCOc1nc2c3cc([N+](=O)[O-])ccc3nn2c2ccccc12`, the growth was 11.7%.
The value for `CCOC(=O)/C=C\C(=O)NC(N)=O` was 74.9%; that for `COC(=O)[C@@H]1CC[C@]2(C)[C@H](CC[C@@H]3O[C@@]32C)[C@@]1(C)CC(=O)c1ccoc1` was 89.8%.
For `O=C(/C=C/C12c3ccccc3C(c3ccccc31)C1C(=O)N(c3ccc(Cl)cc3)C(=O)C12)c1ccccn1` (stereo unspecified), the growth was -19.4% (active).
Turning to `CN(C)Cc1cc(C(C)(C)C)cc(Br)c1O`, the growth is 123%.
As for `Cn1ccnc1C(=O)/C=C/c1ccc(CC(=O)Nc2ccccc2)cc1`, the growth was -27.2% (active).
With `C=C(C)[C@@H]1CC[C@]2(C)[C@H](CC[C@@H]3[C@H]4[C@H]5OC[C@@]4(CCC5(C)C)CC[C@]32C)[C@@]1(C)CCCN`, the growth was -4.66% (active).
As for `Cc1cccc(NC(=O)[C@@H]2c3ccccc3C(=O)N(c3ccc(Cl)cc3)[C@H]2c2ccc(Cl)cc2)n1`, the growth was 36.2%.
Take `CCNc1nc(S(=O)(=O)CC)nc2ccccc12`: the growth is 91.8%.
The figure for `COc1ccc(/C=C2/CN(C(=O)c3ccccc3F)C/C(=C\c3ccc(OC)cc3)C2=O)cc1` is 51.4%; for `COC1OC(COS(=O)OC)C(O)C(O)C1OS(=O)OC` (stereo unspecified) it is 82.6%; for `CCCCC1CCc2cccc3c(SCC(=O)N(C)c4ccc(Cl)cc4)cc[n+]1c23` (stereo unspecified) it is 91.4%.
For `Nc1c(C(=O)Nc2c(Cl)cccc2Cl)sc2nc3c(cc12)C(=O)CCC3`, the growth is 11.5%.
For the compound `CC(C)OCCCNCC(=O)Nc1ccc(S(=O)(=O)c2ccc(NC(=O)CNCCCOC(C)C)cc2)cc1`, the growth is 82.1%.
`COc1ccc(NC(=O)Nc2ccc(Nc3nc(C)cc(Nc4ccc(C)cc4)n3)cc2)cc1`: the growth is -55.4% (active).
For the compound `COC1CC2CCC(C)C(O)(O2)C(=O)C(=O)N2CCCCC2C(=O)OC(C(C)CC2CCC(O)C(OC)C2)CC(=O)C(C)C=C(C)C(O)C(OC)C(=O)C(C)CC(C)/C=C/C=C/C=C1C` (stereo unspecified), the growth is 86.6%.
